Test results taken from article PMC10163288.
These entries were drawn from the full list. The true hit rate is not given.

B1: il2ra_site1_3nfp_normal_mot_ems_3hC_3_0002_000000237_0001_23_41_H_._971380201c9414114138cf1fdc40c0f4_0001_1_0001_0000300014_0000001_0_af2pred_0001_af2pred (protein)
chain: SLAEELVEEIEEKGLPPEEIEKLIREILKRIGDPEEAREFFEELMRLAAKNRNEELLEAIKLVLR
B2: il2ra_site1_3nfp_sap_10_mot_HHH_b2_00770_af2_000000063_0001_1_19_H_._HHH_b2_07788_0001_0000400012_0000001_0_0001 (protein)
chain: NEEARRLAEAIARGDPRVEELIEELVEELKRKGDPDLRHALKALARMARSFGNPELAEELERLLK
B3: il2ra_site1_1z92_normal_mot_HHH_b1_07828_af2_000000107_0001_18_34_H_._HHH_b1_02447_af2_0001_0000300012_0000001_0 (protein)
chain: SSSSDLEEAIEILLQAIRRAIEAGNEKAAERFIEFAKEQIEDSGDPELERILRELEELLRSSSSS
B4: il2ra_site1_2b5i_normal_mot_HHH_b1_02271_000000068_0001_1_16_H_._HHH_b1_08003_0001_0000900024_0000001_0_af2pred_dldesign_0_af2pred (protein)
chain: SSSSSDKKAEVERLIEEAERLYKAGKRREALEKLNEAKKLADAADDEELEDKIEELAKKISSSSS
B5: il2ra_site1_3nfp_sap_13_mot_0eddeacbb14b769e73e254714f31e2f9_0001_af2_000000052_0001_37_51_H_._3685a7fc0315cffcf770f862f50b42b9_0001_1_0001_0000400028_0000001_0 … (protein)
chain: SDLEEEVRELIELIKEFAEERNSPVAKLYAELLEEAARRAEERNDERSLRYVLRSARLALRSGSS
B6: il2ra_site1_1z92_sap_18_mot_HHH_b1_00368_000000203_0001_23_39_H_._d7cfadeb27be910639eb6e95e3396c32_0001_af2_0001_0000300014_0000001_0_0001 (protein)
chain: SSSSDEELEERVKQFAEELVKELGLDEHAREALEKDAEAAVRLGFSERSIKLALERAARRASSSS
B7: il2ra_site1_3nfp_sap_17_mot_HHH_b1_07644_af2_000000110_0001_40_57_H_._HEEHE_2706_0001_0000400054_0000001_0_0001_af2pred_0001_af2pred_1_swapped (protein)
chain: SSSSDALEFVEELAEKAFENNDKFQLRALYKLLREALEKTGNPEAEEVLEKVEELLRELQSSSSS
B8: il2ra_site2_2erj_sap_25_mot_ca9fcc9ace360711d783d1260e4fbff1_0001_1_af2_000000007_0001_15_32_H_._7f39e2d7389de0c2f60e905c27398b6a_0001_1_af2_0001_0000400011_000 … (protein)
chain: SSSSSYEERVEELLEEAEEAYREGDLHAVYRLAVEALHVASELGDQELIRLVAEFVEKISDSSSS
B9: il2ra_site1_2b5i_sap_16_mot_HHH_b1_01419_af2_000000080_0001_42_53_H_._HHH_b1_05266_af2_0001_0000100001_0000001_1_0001_af2pred_dldesign_0_af2pred (protein)
chain: SSSSSNQDEVYRLYKEALRLYKEGKREEAKKVLEEALKLAEKNKDEVAVKELKELLKRLESSSSS
B10: il2ra_site1_1z92_normal_mot_9b3351f2f66fbcc824ad33b4da01f8ef_0001_af2_000000012_0001_16_32_H_._HHH_b1_08171_0001_0000100006_0000001_0 (protein)
chain: SSSSSEEVLKKDLRFAVEARNPSSFRRLAELARRDLKEAGDEEALREFEEFVEELEQELGSSSSS
B11: il2ra_site1_1z92_normal_mot_HHH_b1_00893_000000159_0001_19_35_H_._43152d1d296b358565056a4a32fd9b81_0001_1_af2_0001_0000300029_0000001_0_af2pred_0001_af2pred_1_s … (protein)
chain: DDEELEEKLKEAAENRDVEKLEELLRELLELLGDPAVKFLLEFFERLLKRDEEDAVKNVLRFVSF
B12: il2ra_site1_2b5i_normal_mot_HHH_b1_06428_000000224_0001_1_17_H_._HHH_b1_02461_0001_0000700038_0000001_0_af2pred_dldesign_0_af2pred (protein)
chain: SSSSSSLAEARRLLLETEELLKAGKLEELAKLKKRIDALKAASDDPKVKKIADLINEALESSSSS
B13: il2ra_site2_2erj_normal_mot_c2bf78bdce995293a161f7082e24b401_0001_af2_000000082_0001_17_32_H_._HHH_b1_07868_0001_0000100001_0000001_0 (protein)
chain: SSSSSDEEEIRREVEELLEKVEEVPDLEEAYRLANEALRLASRLQDEELLRLILEVVQRHSSSSS
B14: il2ra_site2_3nfp_normal_mot_HHH_b1_05627_af2_000000038_0001_43_56_H_._HHH_b1_07199_af2_0001_0000600017_0000001_0 (protein)
chain: SSSSDKAEEYLRIALELLEEAIKAGDEESAKSILEVARLAAELHNDEEVEERLEELEELLSSSSS
B15: il2ra_site1_3nfp_normal_mot_HHH_b1_04049_af2_000000244_0001_42_55_H_._d1fb33ed66649044859e967e86ea168f_0001_af2_0001_0000200005_0000001_0 (protein)
chain: TKEKAIEDIIRALKQLPDPEVRELAEEAEELLENGDPEEALKVLKEAAKLLGDPVLEKLIEQYLT
B16: il2ra_site2_3nfp_sap_7_mot_HHH_b2_00746_000000285_0001_20_36_H_._HHH_b2_00413_af2_0001_0000200017_0000001_0_0001 (protein)
chain: SSSSDEVEELLREIRELLEEGDTYEAAQLLVRVSEIAAKLGDPELVKIVLELYKILKEKASSSSS
B17: il2ra_site2_3nfp_normal_mot_HHH_b1_05785_af2_000000002_0001_41_57_H_._HHH_b1_03527_af2_0001_0000800015_0000001_0 (protein)
chain: SSSSDEAEEYVKAALALLEEALEQGDEELFEKLARLIELAIEDLGNPELEERLEELKERGSSSSS
B18: il2ra_site2_2erj_sap_23_mot_ca9fcc9ace360711d783d1260e4fbff1_0001_1_af2_000000007_0001_15_32_H_._HHH_b2_04203_af2_0001_0000300022_0000001_0_0001 (protein)
chain: SSSDREEARVHFLAFRAMRLNNNGNPEEAQKVLEEAKEIAEENNNEELREWLEAMERTIKHSSSS
B19: il2ra_site2_3nfp_sap_18_mot_HHH_b1_07556_000000077_0001_42_55_H_._HHH_b2_07201_0001_0000400029_0000001_0_0001 (protein)
chain: SSSSDEEEEVKRSLEYLKAVAKLHNDEELQEVIEEAERILEEDNDPEKAAEALSEIALKLASSSS

Biological target: il2ra, P01589
Sequence (P01589 whole entry): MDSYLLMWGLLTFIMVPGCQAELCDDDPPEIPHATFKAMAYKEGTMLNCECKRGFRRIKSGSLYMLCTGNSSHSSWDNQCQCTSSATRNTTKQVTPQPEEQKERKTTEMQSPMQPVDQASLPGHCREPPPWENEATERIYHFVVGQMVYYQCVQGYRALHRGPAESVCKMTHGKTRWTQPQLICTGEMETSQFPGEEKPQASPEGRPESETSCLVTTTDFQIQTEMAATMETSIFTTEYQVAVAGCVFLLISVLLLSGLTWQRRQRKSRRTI
Experiment: yeast display titration

Apparent Kd, inactive:
B1 no binding seen
B2 no binding seen
B3 no binding seen
B4 no binding seen
B5 no binding seen
B6 no binding seen
B7 no binding seen
B8 no binding seen
B9 no binding seen
B10 > 1500 nM
B11 > 2780 nM
B12 no binding seen
B13 no binding seen
B14 no binding seen
B15 no binding seen
B16 no binding seen
B17 no binding seen
B18 no binding seen
B19 no binding seen
